# Reference: PubChem BioAssay AID2676 (National Center for Advancing Translational Sciences (NCATS), 2010)
# Screen size: about 370,000 compounds; about 1,100 (0.3%) were called active. Roughly 1% stayed inconclusive and do not appear here. Calls follow the shape of the dose curve; as a rule, active = well fitted activation curve with a large enough effect; inconclusive = small, poorly fitted or top-dose-only effect; inactive = flat fitted curve, though single readings scatter. The sample as a whole holds a higher share of actives than the screen did.
# Biological target: Relaxin receptor 1 (Homo sapiens) (UniProt Q9HBX9)
# Test: qHTS Assay for Agonists of the Relaxin Receptor RXFP1; also: nearly all actives have a fitted effect of over 60% in size
# Conditions: HEK293T-RXFP1 cAMP TR-FRET, 30 min; series mostly up to 57.5 µM; activation: at the top concentration
# Source text: NIH Chemical Genomics Center [NCGC] NIH Molecular Libraries Probe Production Centers Network [MLPCN] MLPCN Grant: R03 MH085705-01A1 Assay Submitter (PI): Alexander Agoulnik NCGC Assay Overview: The relaxin hormone is involved in the variety of biological functions in normal tissues and diseases. The role of relaxin is well-established in female reproduction and parturition, mammary gland and endometrial development, maintenance of myometrial quiescence during pregnancy. Relaxin signaling through its G protein-coupled receptor (GPCR) RXFP1 results in ECM remodeling through regulation of collagen deposition, cell invasiveness, proliferation and overall tissue homeostasis. […] Recombinant human relaxin (rhRlx) is currently being tested in clinical trials as a protective agent in congestive heart failure, in treating severe preeclampsia, and as an anti-fibrotic agent in systemic sclerosis. Upon relaxin binding RXFP1 activation leads to the activation of adenylate cyclase (AC) via Gs. cAMP will activate PKA, which phosphorylates many signaling proteins. Thus, detection of cAMP increase is an easy and reliable indication of relaxin receptor activation. To screen for agonists of the relaxin receptor, a HEK293T cell line stably transfected with RXFP1 was used. RXFP1 activation was assayed by changes in cAMP levels as detected with a time-resolved fluorescence energy transfer (TR-FRET) cAMP detection kit.
# NCGC Assay Protocol Summary: This is a cell-based assay for cAMP second messenger response to screen for agonists of the RXFP1 receptor. The assay was conducted in the presence of a PDE4 inhibitor (Ro 20174). The cells were lysed and the cAMP levels were measured with a TR-FRET cAMP kit. Presence of cAMP in the cell lysate disrupts binding between the cryptate-labeled anti-cAMP and d2-labeled cAMP pair, leading to a decrease in the TR-FRET signal. Data were normalized to the controls for basal activity (buffer only) and 100% activity (29 nM porcine relaxin). The EC50 values were determined from concentration-response data modeled with the standard Hill equation 1536-well assay protocol for the HEK293 RXFP1 cAMP assay: (1) Add 3 ul HEK293 RXFP1 cell culture. 2000 cells/well in DMEM/F12, 10% FBS, 1x Pen/Strep (dispensed offline with MultiDrop Combi). (2) Incubate 16-24 hr at 37C, 5% CO2. (3) Add 1 ul 400uM Ro20174 in DPBS, 0.05% BSA, 0.005% Tween 20. (3) Add 23 nl compounds in DMSO solution. Final concentration was 0.5 - 58 uM. (4) Incubate 30 min at 37C, 5% CO2. (5) Add 1 ul cAMP-d2 in lysis buffer (HTRF cAMP HiRange kit, CisBio). (6) Add 1 ul anti-cAMP antibody-cryptate in lysis buffer (HTRF cAMP HiRange kit, CisBio). (7) Incubate 30 min at room temperature. (6) Detect the assay plate in a ViewLux plate reader (PerkinElmer) with Ex=320 nm, Em1=615 nm and Em2=665 nm. Keywords: relaxin, RXFP1, RXFP2, G-protein coupled receptor, cAMP, agonist, high throughput screening, MLSMR, MLSCN, NIH Roadmap, qHTS and NCGC
# % is scaled to controls: 0 for no effect and ±100 for the full control effect; potency is read from the fitted curve at half-maximal effect.
# Sequence of Relaxin receptor 1 (Homo sapiens) (Q9HBX9 whole entry, looked up): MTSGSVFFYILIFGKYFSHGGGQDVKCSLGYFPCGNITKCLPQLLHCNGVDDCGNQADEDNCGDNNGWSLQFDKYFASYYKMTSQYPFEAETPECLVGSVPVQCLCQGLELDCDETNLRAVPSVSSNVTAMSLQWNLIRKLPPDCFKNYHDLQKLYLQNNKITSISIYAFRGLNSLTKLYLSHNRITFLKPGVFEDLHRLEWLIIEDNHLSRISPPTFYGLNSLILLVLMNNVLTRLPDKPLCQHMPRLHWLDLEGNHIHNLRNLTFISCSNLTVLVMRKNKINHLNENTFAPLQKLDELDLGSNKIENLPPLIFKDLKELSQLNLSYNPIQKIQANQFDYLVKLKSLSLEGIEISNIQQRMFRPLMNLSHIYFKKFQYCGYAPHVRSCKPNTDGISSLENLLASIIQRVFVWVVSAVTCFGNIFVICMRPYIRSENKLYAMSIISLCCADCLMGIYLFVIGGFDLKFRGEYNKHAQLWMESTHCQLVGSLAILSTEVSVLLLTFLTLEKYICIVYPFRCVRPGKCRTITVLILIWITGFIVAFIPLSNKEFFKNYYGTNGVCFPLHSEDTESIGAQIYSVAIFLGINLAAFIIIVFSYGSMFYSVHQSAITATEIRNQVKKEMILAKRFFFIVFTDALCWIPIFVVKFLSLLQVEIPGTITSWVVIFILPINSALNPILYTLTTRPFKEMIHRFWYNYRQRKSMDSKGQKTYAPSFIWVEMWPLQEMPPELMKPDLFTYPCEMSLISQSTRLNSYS
Compound,activation,Potency
Fc1ccc(Nc2nc(SCc3ccccc3Cl)nc3ccccc23)cc1,-0.424% (inactive),
C#CC(C)(C)NC(=O)CSc1nc2c(c(=O)n(C)c(=O)n2C)n1CCCC,5.88% (inactive),
CC(C)c1ccc(NC(=O)c2ccc(Cn3nc(N4CCN(c5ccccc5)CC4)ccc3=O)o2)cc1,-0.547% (inactive),
COc1ccccc1/C=C/c1nc(C#N)c(NC(C)c2ccccc2)o1 (stereo unspecified),17.5% (inactive),
COc1ccc(S(=O)(=O)NCC(c2ccc(N(C)C)cc2)N2CCCC2)cc1 (stereo unspecified),1.24% (inactive),
COc1ccc(NC(=O)CCc2nnc3n(CC(C)C)c(=O)c4ccccc4n23)cc1OC,1.01% (inactive),
Cc1ccc(CCNC(=O)c2ccc3c(c2)nc2n3CCC(C)C2)cc1 (stereo unspecified),-2.6% (inactive),
CC(C)CCSc1ncnc2c1oc1nc3c(cc12)COC(C)(C)C3,3.1% (inactive),
COc1cc(OC)cc(C(=O)Nc2c(C(=O)Nc3ccc(F)cc3)oc3ccccc23)c1,21.3% (inactive),
O=C(Oc1ccccc1)Oc1ccc2c(c1)oc(=O)c1ccccc12,,7.94 µM (active)
Cn1c(=O)c2c(SCC(=O)N3CCOCC3)nc(C3CC3)nc2n(C)c1=O,9.17% (inactive),
COc1ccc(-c2noc(-c3ccc(N4CCN(c5ccccc5)CC4)c([N+](=O)[O-])c3)n2)cc1OC,-5.38% (inactive),
CCc1ccc(NC(=O)CN2CCSc3ccc(S(=O)(=O)N4CCCC4)cc32)cc1,1.82% (inactive),
CCOC(=O)c1ccc(NC(=O)CSc2nc3c([nH]c4ccccc43)c(=O)n2C)cc1,1.08% (inactive),
CC(=O)N1CCCc2cc(S(=O)(=O)Nc3ccc(Cl)cc3F)ccc21,-0.63% (inactive),
COc1ccc(NC(=O)NC(C)c2c(-n3cccc3)sc(C)c2C)cc1OC (stereo unspecified),1.3% (inactive),
Cn1c(=O)c2c(ncn2CC(=O)N2CCN(c3ccccc3)CC2)n(C)c1=O,5.92% (inactive),
Cc1ccc(S(=O)(=O)N(Cc2nc(-c3ccc(Cl)cc3)no2)C2CCCCC2)cc1,0.473% (inactive),
Cc1ccccc1NC(=O)Cn1c(=O)n(CCCCC(=O)NCc2ccccc2Cl)c(=O)c2ccccc21,-0.36% (inactive),

Compound,activation,Potency
COc1cccc(-n2cc(C(=O)NCc3cccc(Cl)c3)c3ccccc3c2=O)c1,1.08% (inactive),
CCOC(=O)c1c(C)[nH]c(CCC(=O)NCCCN2CCN(c3cccc(Cl)c3)CC2)c1C,1.78% (inactive),
CCCC(=O)N1CCN(c2nc3c(OC)ccc(C)c3s2)CC1,-0.0199% (inactive),
CCOC(=O)c1ccc(CSc2nnc3cc(C)c4ccccc4n23)cc1,-0.266% (inactive),
COc1ccc(C2=NC3(CCCCC3)N(CC(=O)Nc3ccc(C(C)C)cc3)C2=O)cc1,0.659% (inactive),
COc1ccccc1CNC(=O)C(=O)NCC(c1ccco1)S(=O)(=O)c1ccc(F)cc1 (stereo unspecified),-0.717% (inactive),
COc1ccc2c(c1)Cc1sc(NC(=O)c3ccccc3Br)nc1-2,-0.462% (inactive),
Cc1c(C)n(Cc2ccc(Cl)cc2)c2ccc(C(=O)NCCc3ccc(S(N)(=O)=O)cc3)cc12,-0.239% (inactive),
O=C(Nc1ccc(Br)cc1)c1ccc(Br)c(S(=O)(=O)NCc2ccccc2)c1,2.11% (inactive),
Cc1ccc(Cl)cc1N1CCN(S(=O)(=O)c2cc3[nH]c(=O)c(=O)[nH]c3cc2C)CC1,-0.379% (inactive),
Cc1cc(OCC(=O)NCC2(N(C)C)CCCCC2)cc(C)c1Cl,0.643% (inactive),
COc1cccc(CNC(=O)Cn2ncn3c(cc4ccccc43)c2=O)c1,4.71% (inactive),
O=C(CSCc1cnn(-c2ccccc2)c1-n1cccc1)NCc1ccc(Cl)cc1,0.103% (inactive),
O=C(COc1ccc(Cl)cc1)Nc1ccccc1OCc1cc(=O)n2ccccc2n1,6.2% (inactive),
N#Cc1nc(/C=C/c2ccc(F)cc2)oc1NC1CCCCC1,17.1% (inactive),
CCOc1ccccc1C(=O)Nc1ccc2c(c1)N(C)C(=O)c1ccccc1S2,1.45% (inactive),
CCOc1cccc2sc(N3CCN(C(=O)C4CC4)CC3)nc12,2.27% (inactive),
CC(C)(C)C1CCc2c(sc(NC(=O)c3ccccc3F)c2C(=O)N2CCCCC2)C1 (stereo unspecified),6.29% (inactive),
CCOC(=O)CNC(=O)CSc1ccc2nnc(-c3cccnc3)n2n1,,17.8 µM (active)

Compound,activation,Potency
O=c1c2sccc2nc(SCc2cc(=O)n3ccccc3n2)n1-c1ccc(Br)cc1,3.4% (inactive),
Cc1ccc(CNC(=O)CCc2c(C)nc3nc(CNC(=O)OC(C)(C)C)nn3c2C)cc1,0.404% (inactive),
CC1CCN(C(=O)Cn2c(=O)n(-c3ccc(Cl)cc3)c(=O)c3c4c(sc32)CCC4)CC1,26.2% (inactive),
O=C(CN1C(=O)COc2ccc(S(=O)(=O)N3CCCCCC3)cc21)N1CCN(c2cccc(C(F)(F)F)c2)CC1,-0.516% (inactive),
CCc1ccc(-n2c(SCc3cc(=O)n4cc(Br)ccc4n3)nc3[nH]ncc3c2=O)cc1,,20 µM (active)
Cc1c(Cl)cccc1NC(=O)Cn1cc(C(=O)c2cccs2)c2ccccc21,2.58% (inactive),
O=C(COc1ccc2c3c(c(=O)oc2c1)CCCC3)NCC(O)c1ccccc1 (stereo unspecified),25.9% (inactive),
CCN1CCN(Cc2c(O)ccc3oc(C)c(C(=O)Nc4ccc(C)cc4C)c23)CC1,0.265% (inactive),
CC(=O)Nc1cccc(NC(=O)CSc2nccn2Cc2ccc3c(c2)OCO3)c1,2.66% (inactive),
Cc1ccccc1CSc1nc(-c2ccccc2)nc2c1Cc1c(CO)cnc(C)c1O2,6.11% (inactive),
CCCn1c(NCc2ccccc2F)nc2ccccc21,1.98% (inactive),
CCCSc1ncc(Cl)c(C(=O)Nc2c(C(=O)Nc3ccccc3)oc3ccccc23)n1,1.04% (inactive),
Cc1cccc2nc(CSc3nc4[nH]ncc4c(=O)n3-c3cccc(Cl)c3)cc(=O)n12,0.541% (inactive),
CCCN(CCC)CCNC(=O)c1ccc2c(c1)NC(=O)C(CS(=O)(=O)Cc1cccc(Br)c1)N2 (stereo unspecified),3.62% (inactive),
Cc1cccc(Cn2c(SCc3ccc(C(=O)N4CCC(C)CC4)cc3)nc3ccncc32)c1,-0.29% (inactive),
CCOC(=O)c1sc(=NC(=O)/C=C/c2cccs2)n(C)c1C,2.99% (inactive),
CCOc1ccc(C2C(=O)N(C3CCCCC3)CC(=O)N2CCC2=CCCCC2)cc1OC (stereo unspecified),2.13% (inactive),
Cc1cc(NS(=O)(=O)c2ccc(NC(=O)c3ccccc3C)cc2)nc(C)n1,0.704% (inactive),
